This passage reports growth results from PubChem BioAssay (NCI).

SMILES strings stand for the structures. About 83,000 compounds went through this panel and 20% of them were active in at least one assay; those are over-represented in the sample as a whole.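 Step 1: grow cells in 96-well plates. Step 2: add test compound at a single concentration. Step 3: incubate 48 h. Step 4: record percent growth.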 A number with no mark means an inactive call. Active and inactive are the calls of the source. The calls were made as follows: active = growth percent below 10; inactive = the rest.

In the experiment the test system is HL-60(TB) leukemia. In words: NCI-60 one-dose screen, 48 h (100 = growth as untreated, 0 = no growth, -100 = all killed). Particulars: 10 µM unless noted.
In the case of `O=C1Nc2ccc(Cl)cc2/C1=N/c1nc(-c2ccc(Cl)cc2)cs1`, the growth is -32.4% (active).
The result for `CCn1cc(C(=O)O)c(=O)c2cc(F)c(N3CCN(CC(=O)Nc4ccc(S(=O)(=O)Nc5nccc(C)n5)cc4)C(C)C3)c(F)c21` (centres undefined) reads 115%.
The result for `O=c1ccc2nc(-c3ccccn3)nn(-c3ccccc3)c-2c1` reads 31.1%; that for `COc1ccc(-c2cc(-c3ccc(OC)cc3)c3sc(=O)[nH]c3n2)cc1`, 84.7%; that for `CCc1ccc(C2=C(O)C(=O)C(c3ccc(CC)cc3)=C(O)C2=O)cc1`, -57.6% (active).
The result for `COc1ccccc1NC(=O)OCC12COCN1COC2` reads 102%; that for `O=C1OCC2=C1C(c1cccc(C(F)(F)F)c1)c1cc3c(cc1N2CCO)OCO3` (centres undefined), -24.9% (active).
On to `CCCCCCCCCc1cc[n+](CC(=O)c2ccc([N+](=O)[O-])cc2)cc1`, for which the growth is -40.4% (active).
The result for `O=C1c2cc3c(cc2-c2c1c1cc(Cl)c(Cl)cc1c(=O)n2CCCn1ccnc1)OCO3` reads -19.4% (active).
The result for `CC(C)(Sc1cc(C(C)(C)C)c(O)c(C(C)(C)C)c1)Sc1cc(C(C)(C)C)c(OC(=O)CCC(=O)O)c(C(C)(C)C)c1` reads 56.1%; that for `CC(C)Cn1c2c(c(=S)[nH]c1=O)CCC2`, 107%; that for `CCCCC(C#N)C(N)=O` (centres undefined), 93.8%.
The result for `COc1ccc(-c2cc(-c3cccnc3)nc3sc(C(=O)Nc4ccccc4)c(N)c23)cc1OC` reads 60.2%; that for `Cc1nc2sc(C(=O)Nc3cccc(Cl)c3)c(N)c2cc1C(O)c1ccccc1` (centres undefined), -40.9% (active).
